Screening results deposited in PubChem BioAssay by National Center for Advancing Translational Sciences (NCATS).
NS1 function inh: inhibitors of influenza NS1 protein function | Potency, µM (series often up to 46.1 µM) | hit rate 0.4% among 270,000; calls by dose curve; note: actives are rising curves; nearly all actives have a fitted effect of over 50% in size
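Read-out: OD600 growth recovery of NS1-expressing budding yeast. Cells grown overnight at 30C in -URA glucose medium, washed, resuspended and diluted 1:100 in 2% galactose assay medium, pH 6.0. Same strain lacking NS1 served as positive control.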
AMA1-RON2 inh: AMA1-RON2 (P. falciparum) interaction inhibition; AlphaScreen AMA1-biotinylated RON2 peptide binding; Potency, µM (doses to about 58.2 µM), usual class: inhibitors; hit rate 0.2% among 360,000; AID 720542; note: nearly all actives have a fitted effect of over 45% in size
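AMA1 (3D7) with his tag at 25 nM final met compounds first, then biotinylated RON2 peptide at 25 nM; detection used donor plus acceptor beads, 10 µg/mL apiece, read by AlphaScreen after 30 min at room temperature.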
HCV inhibitor: blocks hepatitis C virus; Huh7.5.1 HCVcc-Cre infection, luciferase reporter, 44 h; hit rate 3.4% among 340,000; AID 651820; Potency, µM (doses to about 41.8 µM), most hits filed as inhibitors
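Cells seeded at 1,000/well and cultured 4 h, then compounds added followed by HCVcc-Cre virus (~0.5 moi). After 44 h further culture, luciferase substrate was added, plates held 15 min at room temperature, and luminescence read for 15 sec.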
Pf growth 96h: P. falciparum growth inhibition at 96 hour, primary screen for plastid delayed-death inhibitors; P. falciparum luciferase reporter growth, 96 h; Potency, µM (titrated, usually from 28.7 µM), usual class: inhibitors; hit rate 6.9% among 320,000; AID 504834
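Parasite growth measured via integrated firefly luciferase reporter in P. falciparum. Infected erythrocytes at 2% hematocrit, 0.05% parasitemia final were treated 96 hours at 37 C under 5% CO2, and luminescence was read.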
SARS PLpro yeast: inhibitors of SARS-CoV papain-like protease in yeast. S. cerevisiae expressing SARS-CoV PLpro, growth rescue. Potency, µM (top dose mostly 32.9 µM), actives largely listed as activators. hit rate 0.19% among 330,000. AID 485353; calls by dose curve; note: nearly all actives have a fitted effect of over 55% in size
Pf growth 48h: P. falciparum growth inhibition at 48 hours (one generation); P. falciparum luciferase growth in erythrocytes, 48 h; hit rate 5.9% among 310,000; Potency, µM (titrated, usually from 28.7 µM), most hits filed as inhibitors
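First compound was added to culture medium, then infected red cells at 0.1% parasitemia and 2% hematocrit (final). After incubation at 37 C under 5% CO2, luciferase detection reagent was dispensed and light output recorded.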
Of the large screens only hits and unclear results are named; the others gave an inactive call. This is a sample that favours compounds with a hit; in the whole collection about 12% have one here. Unless noted, calls come from the whole dose curve; as a rule, active = well fitted curve in the direction sought with a large enough effect; inconclusive = small, poorly fitted or top-dose-only effect, or another doubt; inactive = no such curve, though single readings can be large; an effect the other way counts as inactive or inconclusive.

CCN(c1ccccc1)S(=O)(=O)c1cc(C(=O)Nc2ccc(F)c(F)c2)ccc1F	HCV inhibitor 4.47µM, Pf growth 48h inconclusive
CCCCNC(=O)c1ccc2c(=O)n(CCCOCC)c(=S)[nH]c2c1	none
CN(Cc1ccccc1)C(=O)c1[nH]cnc1C(=O)Nc1ccccc1F	none (no result: NS1 function inh, HCV inhibitor, Pf growth 96h, SARS PLpro yeast, Pf growth 48h)
O=C(Nc1cccc([N+](=O)[O-])c1)N1CCCCCC1	Pf growth 96h 3.7µM
NC(=O)c1sc(-c2ccsc2)cc1NS(=O)(=O)c1ccc(C(F)(F)F)cc1	none
CN(C)c1ccc(N=Nc2ccc3ncccc3c2)cc1	AMA1-RON2 inh inconclusive (no result: NS1 function inh, Pf growth 96h, SARS PLpro yeast, Pf growth 48h)
CCCC(O)(c1ccc(Br)cc1)C(CN1CCOCC1)c1ccc(Cl)cc1 (centres undefined)	HCV inhibitor inconclusive, Pf growth 48h 2.3µM
CCOC(=O)N1C2=NC(C(=O)OC)=C(C(=O)OC)[C@@H]3N(C)c4ccc(OC)cc4[C@]23C[C@H]1C(=O)OC	none (no result: NS1 function inh, Pf growth 96h, SARS PLpro yeast, Pf growth 48h)
Cc1ccc(-c2cnn(-c3cccc(C(F)(F)F)c3)c2N)cc1	HCV inhibitor 11µM
COc1ccc(/C(C)=N/NC(=O)CNC(=O)c2cccnc2)c(OC)c1	none
CC(C)(CO)NC(=O)C12CC3CC(CC(Br)(C3)C1)C2	none
c1ccc(C(c2cccc3c2ccc2ccccc23)[C@H](c2ccccc2)c2cccc3c2ccc2ccccc23)cc1 (some centres undefined)	none (no result: AMA1-RON2 inh, HCV inhibitor, Pf growth 96h, SARS PLpro yeast, Pf growth 48h)
Oc1ccc(N2CCN(Cc3cc4c(cc3Br)OCCO4)CC2)cc1	Pf growth 96h 13µM, Pf growth 48h 12µM
CCN1/C(=C/c2ccc3cc(C)ccc3[n+]2CC)Sc2cc(C)c(C)cc21	HCV inhibitor 1.12µM, Pf growth 48h 2.08µM
COc1ccc(S(=O)(=O)N(C)C)cc1NC(=O)c1ccc(OCC(=O)N2CCOCC2)c(OC)c1	none (no result: NS1 function inh)
COc1cccc(-n2c(SCC(N)=O)nnc2-c2ccncc2)c1	none
Cc1nnc(SCC(=O)Nc2ncc(S(=O)(=O)c3ccc([N+](=O)[O-])cc3)s2)s1	none
Cc1ccc(CN2CCN(C/C(Cl)=C/c3ccccc3)CC2CCO)o1 (centres undefined)	none
CCCCCCN(C(=O)CCCCCN1C(=O)NC(c2ccccc2)C(C(=O)OCc2ccccc2)=C1C)C(C(=O)NCCCC)c1ccc(OCC(=O)OC)c(C(=O)OC)c1 (centres undefined)	Pf growth 96h 3.29µM, Pf growth 48h 2.08µM (no result: AMA1-RON2 inh, HCV inhibitor)
Cc1nn(-c2ccccc2)c2sc(C(=O)NCCN3CCOCC3)cc12	HCV inhibitor 2.2µM, Pf growth 96h 3.7µM, Pf growth 48h inconclusive
Cc1csc(=O)n1CC(=O)Nc1ccc(Cl)c(Cl)c1	none (no result: NS1 function inh, Pf growth 96h, Pf growth 48h)
Cn1ccc2c(N3CCCCCCC3)cc3c(c21)C1CCC3O1 (centres undefined)	AMA1-RON2 inh 25.1µM (no result: NS1 function inh, HCV inhibitor, Pf growth 96h, SARS PLpro yeast, Pf growth 48h)
Oc1cc(O)cc(/C=C/c2ccc(O)c(O)c2)c1	AMA1-RON2 inh 7.08µM, HCV inhibitor 0.562µM (no result: SARS PLpro yeast)
O=C(COc1ccc(S(=O)(=O)N2CCCCC2)cc1)N1CCCCCC1	Pf growth 96h 13µM, Pf growth 48h inconclusive
Cc1ccc(NC(=O)N2CCCC2C(=O)NCc2ccccc2Cl)cc1 (centres undefined)	Pf growth 96h 2.62µM
CC[C@@]12C(=O)N(c3cccc(Br)c3)C(=O)N1[C@H](c1ccc(OC)cc1)[C@@H]1C(=O)N(C(C)(C)C)C(=O)[C@@H]12	Pf growth 96h inconclusive, Pf growth 48h inconclusive (no result: NS1 function inh)
Clc1ccc(CN=C(Nc2ccccc2)NC2CCCCC2)cc1	HCV inhibitor inconclusive, Pf growth 96h 9.28µM, Pf growth 48h 9.28µM
N#CC12CCCCC1CC1CCCCC1(C#N)N2N (centres undefined)	Pf growth 96h inconclusive, Pf growth 48h 13µM
CCOc1ccc(C(=O)NC(=S)Nc2cccc(S(=O)(=O)NC3=NCCC3)c2)cc1	HCV inhibitor 14µM
Fc1ccc(-c2n[nH]c(=S)c3ccccc23)cc1	Pf growth 48h inconclusive (no result: NS1 function inh)
Cc1nnc2sc(SCC(=O)N3CCC(C)CC3)nn2c1=O	Pf growth 96h 3.7µM, Pf growth 48h inconclusive
CC(C)CCN1CCN(Cc2ccon2)CC1CCO (centres undefined)	none
COc1cccc(-n2nc(-c3ccnn3-c3ccccc3)c(=O)n(C)c2=O)c1	HCV inhibitor inconclusive, Pf growth 96h 11.7µM (no result: Pf growth 48h)
O=C(c1ccc(-n2cccc2)cc1)N1CCN(Cc2ccccc2)CC1	HCV inhibitor inconclusive
COc1ccc(Cc2nnc(NC(=O)c3cccc([N+](=O)[O-])c3C)s2)cc1	Pf growth 96h 0.465µM
O=C(CSc1nc(-c2ccccc2)cc(=O)[nH]1)Nc1ccc(F)c(F)c1	none
CCc1cc(/C(Cc2ccccn2)=N\Nc2ccccc2)c(O)cc1O	Pf growth 96h inconclusive
CCC1OC(=O)C[C@H](O)C(C)[C@@H](O[C@@H]2OC(C)C(O)C(N(C)C)C2O)C(CCN2CC(C)CC(C)C2)CC(C)C(=O)/C=C/C(C)=C\[C@@H]1COC1OC(C)C(O)C(OC)C1OC (some centres undefined)	Pf growth 96h 3.8µM, Pf growth 48h inconclusive (no result: NS1 function inh, AMA1-RON2 inh, HCV inhibitor, SARS PLpro yeast)
COc1ccc(C2c3c(ccc4ccccc34)Oc3ncn4nc(-c5ccco5)nc4c32)cc1 (centres undefined)	HCV inhibitor inconclusive, Pf growth 96h 3.7µM, Pf growth 48h inconclusive
Cc1cc(C)c2c(N)c(C(=O)c3ccc(Br)cc3)oc2n1	HCV inhibitor inconclusive
CCc1ccc2[nH]c(=O)c(CN(Cc3ccccc3)Cc3nnnn3Cc3ccco3)cc2c1	HCV inhibitor inconclusive, Pf growth 48h 9.3µM
C[C@H]1CC[C@@]2(O[C@H](CCO)C[C@H](O)[C@H]2O)O1	none (no result: NS1 function inh, Pf growth 96h, SARS PLpro yeast, Pf growth 48h)
COc1ccc(-n2c(-c3ccccc3)cc3c2CCCC3=O)cc1	AMA1-RON2 inh inconclusive, Pf growth 96h inconclusive, Pf growth 48h inconclusive
CCO[C@@H]1OC(C(=O)N2CCCCCCC2)=C[C@H](c2cn(C(C)=O)c3ccccc23)[C@H]1CCCO	Pf growth 96h 10µM, Pf growth 48h inconclusive
Cc1ccc(N(CC(=O)N2CCCCCC2)S(C)(=O)=O)cc1Cl	Pf growth 96h 7.4µM
Cc1cccc(NC(=O)c2ncn3c2C(=O)N[C@@H](C)C3)c1	none (no result: NS1 function inh, HCV inhibitor, Pf growth 96h, SARS PLpro yeast, Pf growth 48h)
CCOC(=O)C1=C(C)N(C)C(=S)NC1c1cc(OC)ccc1OC (centres undefined)	none (no result: NS1 function inh)
COCCCNC(=S)N1CCCN(c2nc3cc(C)c(C)cc3cc2C#N)CC1	HCV inhibitor 22.4µM, Pf growth 48h inconclusive
